Results from the supplement of paper PMC6555819.

Assays:
Assay in all cases: PBM binding z-score (relative to random genomic background probes); higher = stronger binding; sequences stand for … in GC…GCGATTGACAGCGTAGAATGAAGG
[1] = tested on: RARb homodimer (NR concentration 270 nM)
How it was run: (§1)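 Ligand-free nuclear receptor dimers were bound for 1 h to custom Agilent 4×180K protein-binding microarrays. Detection used antibodies against each partner (one per run). Binding z-scores rest on regression-normalized fluorescence, with random background probes as the reference.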

[2] = tested on: RARg:RXRa (NR concentration 270 nM, RXRa partner concentration 90 nM)
How it was run: as §1

[3] = tested on: RARg homodimer (NR concentration 270 nM)
How it was run: as §1

[4] = tested on: RXRa DBDmut IVT, anti-RXR (DBD mutation: RXRa K156A/R161A, NR concentration 90 nM)
How it was run: as §1

[5] = tested on: RXRa homodimer (NR concentration 180 nM)
How it was run: as §1

[6] = tested on: THRa:RXRa (NR concentration 90 nM, RXRa partner concentration 90 nM)
How it was run: as §1

[7] = tested on: THRa homodimer (NR concentration 90 nM)
How it was run: as §1

[8] = tested on: VDR homodimer (NR concentration 270 nM)
How it was run: as §1

Sequence: AGAATGAGGTTCTACGTAGATCAGGGAAGAAAGT
- PBM binding z-score [1]: -0.327
- PBM binding z-score [2]: -0.12
- PBM binding z-score [3]: 0.0722
- PBM binding z-score [4]: 0.025
- PBM binding z-score [5]: -0.0793
- PBM binding z-score [6]: -0.0436
- PBM binding z-score [7]: -0.709
- PBM binding z-score [8]: -0.322

Sequence: TAGCCTAGGTAATGGGCCAGTATACCACGCGAAC
- PBM binding z-score [1]: -0.381
- PBM binding z-score [2]: -0.234
- PBM binding z-score [3]: -0.0696
- PBM binding z-score [4]: -1.16
- PBM binding z-score [5]: -0.0912
- PBM binding z-score [6]: -0.354
- PBM binding z-score [7]: -0.5
- PBM binding z-score [8]: -0.715

Sequence: CCTAGTTGGTCAAGGTCACACAGGCTATAGGTAC
- PBM binding z-score [1]: 4.45
- PBM binding z-score [2]: 4.8
- PBM binding z-score [3]: 5.13
- PBM binding z-score [4]: 2.24
- PBM binding z-score [5]: 4.86
- PBM binding z-score [6]: 4.16
- PBM binding z-score [7]: 4.07
- PBM binding z-score [8]: 4.27

Sequence: TCTTGTAGATCAAGCAGATTAAGAAAGCCTGAGT
- PBM binding z-score [1]: -0.625
- PBM binding z-score [2]: -0.157
- PBM binding z-score [3]: -0.298
- PBM binding z-score [4]: 0.446
- PBM binding z-score [5]: 0.2
- PBM binding z-score [6]: -0.439
- PBM binding z-score [7]: -0.521
- PBM binding z-score [8]: -0.466

Sequence: TGAATGAGGTTAGAGATCAGGGAACGTGGCGTCG
- PBM binding z-score [1]: 0.675
- PBM binding z-score [2]: 1.04
- PBM binding z-score [3]: 0.944
- PBM binding z-score [4]: -0.0534
- PBM binding z-score [5]: 1.71
- PBM binding z-score [6]: 1.39
- PBM binding z-score [7]: 0.0858
- PBM binding z-score [8]: -0.315

Sequence: ACTAGCAGGCCAAGGTTCACTCAAGATTAGTCCG
- PBM binding z-score [1]: 1.66
- PBM binding z-score [2]: 1.53
- PBM binding z-score [3]: 1.15
- PBM binding z-score [4]: 1.75
- PBM binding z-score [5]: 1.58
- PBM binding z-score [6]: 1.31
- PBM binding z-score [7]: 0.0178
- PBM binding z-score [8]: 3.42

Sequence: ATCGAAAGGTCGAAGGTGATTATACCCACCCGAA
- PBM binding z-score [1]: 2.14
- PBM binding z-score [2]: 4.11
- PBM binding z-score [3]: 3.87
- PBM binding z-score [4]: 0.956
- PBM binding z-score [5]: 4.77
- PBM binding z-score [6]: 1.97
- PBM binding z-score [7]: 0.193
- PBM binding z-score [8]: 0.477

Sequence: GCATATAGGTAATACATGGTGAAAGTCCGATTGT
- PBM binding z-score [1]: -0.181
- PBM binding z-score [2]: 0.00391
- PBM binding z-score [3]: 0.437
- PBM binding z-score [4]: 0.319
- PBM binding z-score [5]: 0.441
- PBM binding z-score [6]: 0.327
- PBM binding z-score [7]: -0.218
- PBM binding z-score [8]: 0.32

Sequence: CATTACGGGTCACTGACAGGTTATAGCATTTGGA
- PBM binding z-score [1]: 3.58
- PBM binding z-score [2]: 5.97
- PBM binding z-score [3]: 4.78
- PBM binding z-score [4]: 2.24
- PBM binding z-score [5]: 5.7
- PBM binding z-score [6]: 3.2
- PBM binding z-score [7]: 0.716
- PBM binding z-score [8]: 1.4

Sequence: CCTCGGAGGACAGAAGGTCAGAGCGGTCCGCTTT
- PBM binding z-score [1]: 3.61
- PBM binding z-score [2]: 3.59
- PBM binding z-score [3]: 3.6
- PBM binding z-score [4]: 0.0416
- PBM binding z-score [5]: 1.82
- PBM binding z-score [6]: 2.35
- PBM binding z-score [7]: -0.136
- PBM binding z-score [8]: 0.0325

Sequence: CGAACTAGGTCATTGACAGGACCGTGAATAGTAA
- PBM binding z-score [1]: 2.09
- PBM binding z-score [2]: 3.59
- PBM binding z-score [3]: 3.95
- PBM binding z-score [4]: 2.37
- PBM binding z-score [5]: 2.17
- PBM binding z-score [6]: 2.32
- PBM binding z-score [7]: 0.476
- PBM binding z-score [8]: 1.15

Sequence: AGAACGAGGTTATACGTAGATCAGGGAAGAAAGT
- PBM binding z-score [1]: 0.438
- PBM binding z-score [2]: 1.69
- PBM binding z-score [3]: 1.07
- PBM binding z-score [4]: 1.54
- PBM binding z-score [5]: 2.02
- PBM binding z-score [6]: 1.41
- PBM binding z-score [7]: 0.179
- PBM binding z-score [8]: 0.807

Sequence: TCTCGGAAGACACGAAGGTCAGAGCTTTCCAGAG
- PBM binding z-score [1]: 3.02
- PBM binding z-score [2]: 1.39
- PBM binding z-score [3]: 1.67
- PBM binding z-score [4]: 0.484
- PBM binding z-score [5]: 1.61
- PBM binding z-score [6]: 1.09
- PBM binding z-score [7]: -0.118
- PBM binding z-score [8]: 0.195

Sequence: TAGCCTAGGTCATTCAGGGCCCAGTATAGAAAGC
- PBM binding z-score [1]: 2.54
- PBM binding z-score [2]: 3.96
- PBM binding z-score [3]: 4.34
- PBM binding z-score [4]: 1.96
- PBM binding z-score [5]: 3.13
- PBM binding z-score [6]: 3.47
- PBM binding z-score [7]: 0.59
- PBM binding z-score [8]: 1.54

Sequence: CCAGACAGGTGAGAAGGTAACTCTGCCTCGATTA
- PBM binding z-score [1]: 0.53
- PBM binding z-score [2]: 0.418
- PBM binding z-score [3]: 0.366
- PBM binding z-score [4]: 0.11
- PBM binding z-score [5]: 0.281
- PBM binding z-score [6]: 0.348
- PBM binding z-score [7]: 0.0664
- PBM binding z-score [8]: -0.0879

Sequence: TATACAGGGTCAAAGGCCATAGTACGAATGTCGA
- PBM binding z-score [1]: 3.79
- PBM binding z-score [2]: 5.96
- PBM binding z-score [3]: 5.29
- PBM binding z-score [4]: 3.05
- PBM binding z-score [5]: 7.75
- PBM binding z-score [6]: 3.78
- PBM binding z-score [7]: 0.843
- PBM binding z-score [8]: 3.25

Sequence: CCTAGTTAGTCAAGGTCACACACGCTATAGGTAC
- PBM binding z-score [1]: 4.28
- PBM binding z-score [2]: 4.36
- PBM binding z-score [3]: 4.31
- PBM binding z-score [4]: 2.45
- PBM binding z-score [5]: 4.3
- PBM binding z-score [6]: 4.27
- PBM binding z-score [7]: 4.29
- PBM binding z-score [8]: 3.3

Sequence: TCTGCTAGGTCAGTTGGTCGGCTAACGAGCTGCC
- PBM binding z-score [1]: 2.21
- PBM binding z-score [2]: 2.28
- PBM binding z-score [3]: 3.11
- PBM binding z-score [4]: 0.384
- PBM binding z-score [5]: 0.902
- PBM binding z-score [6]: 1.17
- PBM binding z-score [7]: -0.205
- PBM binding z-score [8]: -1.1

Sequence: CCTGGGAGGACAACAGGAGGTCAGAGCTGCCAGA
- PBM binding z-score [1]: 3.72
- PBM binding z-score [2]: 3.71
- PBM binding z-score [3]: 3.6
- PBM binding z-score [4]: -0.219
- PBM binding z-score [5]: 2.29
- PBM binding z-score [6]: 3.05
- PBM binding z-score [7]: 1.32
- PBM binding z-score [8]: 1.37

Sequence: ACAGACAGGTGACTGAAGGTAACTCAGCTGGACG
- PBM binding z-score [1]: 0.000361
- PBM binding z-score [2]: 0.5
- PBM binding z-score [3]: 0.509
- PBM binding z-score [4]: -0.793
- PBM binding z-score [5]: 0.654
- PBM binding z-score [6]: 1.94
- PBM binding z-score [7]: -0.751
- PBM binding z-score [8]: -0.657

Sequence: GTACCAAGGTGAATAGTTCGTTGATGAGTAGGCG
- PBM binding z-score [1]: 1.71
- PBM binding z-score [2]: 1.94
- PBM binding z-score [3]: 1.34
- PBM binding z-score [4]: -0.0101
- PBM binding z-score [5]: 0.854
- PBM binding z-score [6]: 1.39
- PBM binding z-score [7]: 0.601
- PBM binding z-score [8]: 0.698

Sequence: TAGCCTAAGTCATTGGGCCAGTATAGTACGCATC
- PBM binding z-score [1]: -0.447
- PBM binding z-score [2]: 0.191
- PBM binding z-score [3]: 0.0194
- PBM binding z-score [4]: -0.879
- PBM binding z-score [5]: 0.156
- PBM binding z-score [6]: -0.214
- PBM binding z-score [7]: -0.958
- PBM binding z-score [8]: -0.312

Sequence: TCATATAGCTAAAAGGTGAAAGTCGGTGTGGTAA
- PBM binding z-score [1]: 1.42
- PBM binding z-score [2]: 0.817
- PBM binding z-score [3]: 0.551
- PBM binding z-score [4]: 0.962
- PBM binding z-score [5]: 1.4
- PBM binding z-score [6]: 0.958
- PBM binding z-score [7]: 0.0793
- PBM binding z-score [8]: -0.201

Sequence: TCATATAGGTAATACAGGTTAAAGTCGGCATCTA
- PBM binding z-score [1]: 0.936
- PBM binding z-score [2]: 0.979
- PBM binding z-score [3]: 0.696
- PBM binding z-score [4]: 2.04
- PBM binding z-score [5]: 1.63
- PBM binding z-score [6]: 1.35
- PBM binding z-score [7]: 0.204
- PBM binding z-score [8]: 0.629

Sequence: CCGAGTAGGTAATGGGGCATTCAGGCAACGGTGA
- PBM binding z-score [1]: 0.64
- PBM binding z-score [2]: -0.0696
- PBM binding z-score [3]: 0.0893
- PBM binding z-score [4]: -0.575
- PBM binding z-score [5]: 0.0759
- PBM binding z-score [6]: 0.219
- PBM binding z-score [7]: 0.00825
- PBM binding z-score [8]: -0.22

Sequence: TAGCCTAGGGCATTGGGCCAGTATAGTACGCATC
- PBM binding z-score [1]: 0.542
- PBM binding z-score [2]: 0.434
- PBM binding z-score [3]: 1.21
- PBM binding z-score [4]: -0.706
- PBM binding z-score [5]: 0.0585
- PBM binding z-score [6]: -0.328
- PBM binding z-score [7]: -0.611
- PBM binding z-score [8]: -0.306

Sequence: CCGACTGGGGCATAAGGTTACAATAAGCCAGCCC
- PBM binding z-score [1]: 1.61
- PBM binding z-score [2]: 1.66
- PBM binding z-score [3]: 1.08
- PBM binding z-score [4]: -0.313
- PBM binding z-score [5]: 1.18
- PBM binding z-score [6]: 1.95
- PBM binding z-score [7]: 0.977
- PBM binding z-score [8]: -0.296

Sequence: ACAGAAAGGTGATGAAGGTAACTCAGGCTATCAT
- PBM binding z-score [1]: 0.99
- PBM binding z-score [2]: 1.18
- PBM binding z-score [3]: 1.35
- PBM binding z-score [4]: 0.11
- PBM binding z-score [5]: 1
- PBM binding z-score [6]: 1.44
- PBM binding z-score [7]: 0.0697
- PBM binding z-score [8]: -0.00913

Sequence: TCGCGTAGGTTACCAATGGGGCATTCAGCTTTCT
- PBM binding z-score [1]: 0.809
- PBM binding z-score [2]: 1.42
- PBM binding z-score [3]: 0.306
- PBM binding z-score [4]: 0.302
- PBM binding z-score [5]: 0.572
- PBM binding z-score [6]: 0.107
- PBM binding z-score [7]: -0.509
- PBM binding z-score [8]: -0.338
